Bioassay records deposited in PubChem by National Center for Advancing Translational Sciences (NCATS).
Many of the other results were omitted from the sample, so hits are more common in it than they were.
VACV mCherry inh = inhibitors of vaccinia virus infection (mCherry reporter signal); Vaccinia virus mCherry reporter infection, fluorescence; Potency, µM (highest dose often 36.5 µM), for the others: at the top dose activity change, negative = inhibition, hits mostly inhibitors; hit rate 0.63% among 310,000; AID 720579; calls by dose curve; tested in A549 cells; also: potency is read from the fitted curve at half-maximal effect; % is scaled to controls: 0 for no effect and ±100 for the full control effect; nearly all actives have a fitted effect of over 35% in size
CHX counter = affects cycloheximide protein synthesis inhibition readout, counter-screen. cell reporter, cycloheximide protein synthesis inhibition counterscreen. max response, %. hit rate 12% among 300,000; in the data active = max response mostly above about 13%, no sharp cut-off; inactive = mostly below about 14%; also: read at 38.3 µM for the half of the compounds with a filed dose; 0% is about no effect
Lassa entry inh = inhibitors of Lassa virus binding or cell entry; Lassa virus pseudotype entry inhibition, cell reporter; Potency, µM (top dose mostly 37.9 µM), for inactives: at the top dose activity change, negative = inhibition, actives largely listed as inhibitors; hit rate 1.2% among 300,000; AID 540256; calls by dose curve; tested in HEK293 cells; also: potency is read from the fitted curve at half-maximal effect; % is scaled to controls: 0 for no effect and ±100 for the full control effect; nearly all actives have a fitted effect of over 50% in size
Vaccinia Venus = inhibitors of vaccinia virus (Venus reporter); Vaccinia virus Venus reporter expression, fluorescence; hit rate 0.46% among 330,000; Potency, µM (series often up to 36.5 µM), inactives show at the top dose activity change, negative = inhibition, hits mostly inhibitors; calls by dose curve; tested in A549 cells; also: potency is read from the fitted curve at half-maximal effect; % is scaled to controls: 0 for no effect and ±100 for the full control effect; nearly all actives have a fitted effect of over 30% in size
Shiga toxin inh = blocks Shiga toxin action in Vero cells | Vero cells, Shiga toxin protein synthesis inhibition reporter | inhibition, % at 38.7 µM | hit rate 9.2% among 290,000 | AID 2315; in the data active = inhibition mostly above about 28%, no sharp cut-off; inactive = mostly below about 43%; also: 0% is about no effect
MARV entry inh = Marburg virus entry inhibition; Marburg virus pseudotyped entry inhibition, cell reporter; hit rate 1.8% among 300,000; Potency, µM (highest dose often 37.8 µM), for the others: at the highest dose activity change, negative = inhibition, usual class: inhibitors; calls by dose curve; tested in HEK293 cells; also: potency is read from the fitted curve at half-maximal effect; % is scaled to controls: 0 for no effect and ±100 for the full control effect
Numbers without * were called inactive; [ ] = remark or other dose.

Screening CCC(CC)NC(=O)CN(c1ccccc1OC)S(=O)(=O)c1cccs1 returned CHX counter 8.1, Shiga toxin inh 28.4 and MARV entry inh -2.0%.
CC(C)CC(=O)Nc1cccc(-c2nc3ccccc3o2)c1 was read as CHX counter 22.1*, Lassa entry inh -0.6%, Shiga toxin inh 61.6* and MARV entry inh inconclusive.
`COc1ccc(C2=NNC(c3cccnc3)=Nc3ccc(OC)cc32)cc1` gave VACV mCherry inh -15.1%, CHX counter 3.2, Lassa entry inh -14.4%, Vaccinia Venus -5.7%, Shiga toxin inh -10.9 and MARV entry inh 28.6%[14.2 µM].
Screening O=C(NCCN1C(=O)S/C(=C\c2ccc(Cl)cc2)C1=O)C1=COCCO1 returned VACV mCherry inh -22.4%, Lassa entry inh 1.9%, Vaccinia Venus -10.3% and MARV entry inh inconclusive.
CCS(=O)(=O)c1ccc2oc(=O)c(/C=C(\O)c3ccc(Cl)cc3)nc2c1 was read as VACV mCherry inh -1.1%, CHX counter 3.3, Lassa entry inh -0.5%, Vaccinia Venus 3.4%, Shiga toxin inh 2.8 and MARV entry inh -10.2%[46.1 µM].
`Cc1cc(F)ccc1NC(=O)Nc1ccc2c(c1)OCO2` gave CHX counter 11.9* and Shiga toxin inh 10.5.
Screening CCc1cccc(NC(=O)C(NS(=O)(=O)c2ccc3nc(C)sc3c2)C(C)C)c1 (stereo not given) returned VACV mCherry inh -9.4%, Lassa entry inh 25.4%[46.1 µM], Vaccinia Venus 0.7% and MARV entry inh -28.1%[46.1 µM].
COc1ccc(-c2csc(NC(=O)Cc3ccccc3F)n2)cc1OC was read as VACV mCherry inh -11.3%, CHX counter 11.0, Vaccinia Venus inconclusive, Shiga toxin inh 28.5 and MARV entry inh inconclusive.
CNCCCOc1ccc2c(c1)CCC2 was read as VACV mCherry inh -14.8%, CHX counter 21.3*, Lassa entry inh -1.4%[46.1 µM], Vaccinia Venus -11.5%, Shiga toxin inh 76.5 and MARV entry inh inconclusive.
Cc1ccccc1N1C(=O)CC(Sc2nnc(-c3ccccc3)o2)C1=O (stereo not given) was read as VACV mCherry inh 9.6%, CHX counter 18.9*, Lassa entry inh 17.3%, Vaccinia Venus 20.3%, Shiga toxin inh 9.6 and MARV entry inh 9.3%.
CC(C)(C)c1ccc(O[C@@H]2[C@H](O)CO[C@H]2C=CC#Cc2ccccc2)cc1 was read as MARV entry inh -15.8%[14.2 µM].
Cc1ccc(CN2CCC(=O)N(Cc3ccccn3)CC2)c(C)c1 was read as VACV mCherry inh -18.9% and Vaccinia Venus -15.7%.
c1ccc2c(C3=NNC(=NC4CC4)SC3)c[nH]c2c1 was read as VACV mCherry inh -9.1%, CHX counter 38.0*, Lassa entry inh 11.2µM*, Vaccinia Venus -13.6%, Shiga toxin inh 16.5 and MARV entry inh inconclusive.
Screening O=C(CCc1nnc(CCCCc2ccccc2)o1)N1CCCC(O)C1 (stereo not given) returned CHX counter 12.9* and Shiga toxin inh 38.3.
Screening Cc1ccc(C(=O)Nc2ccccc2NC(=O)c2ccc(C)o2)o1 returned CHX counter 2.2, Lassa entry inh -4.2%, Vaccinia Venus -8.3%, Shiga toxin inh 1.8 and MARV entry inh -18.3%.
Fc1ccccc1NC(=S)N/N=C/c1ccccc1Br was read as CHX counter 22.2*, Lassa entry inh -3.6%, Shiga toxin inh 70.2 and MARV entry inh 2.2%.
`N#C/C(=C\c1cccc([N+](=O)[O-])c1)c1ccccn1` gave VACV mCherry inh -16.0%, CHX counter 28.0*, Lassa entry inh -18.2%[46.1 µM], Vaccinia Venus -13.6%, Shiga toxin inh 54.6* and MARV entry inh inconclusive.
For O=C(CCc1ccccc1)Nc1cc2c(cc1Cl)OCCO2 the results were VACV mCherry inh -1.9%, CHX counter 47.3*, Lassa entry inh -24.9%, Vaccinia Venus -13.6%, Shiga toxin inh 80.0* and MARV entry inh -14.7%.
`N#C/C(=C/c1ccc(OCc2ccccc2)cc1)C(=O)NC1CCCCC1` gave CHX counter -2.7, Lassa entry inh -13.3%, Shiga toxin inh 13.2 and MARV entry inh inconclusive.
Cc1ccc2oc(C(=O)N(Cc3ccc(N(C)C)cc3)C3CCS(=O)(=O)C3)c(C)c2c1 (stereo not given) was read as VACV mCherry inh inactive, CHX counter 15.8*, Lassa entry inh inconclusive, Vaccinia Venus -15.4%, Shiga toxin inh 16.0 and MARV entry inh inconclusive.
C/C(=N\NC(=O)c1ccc(Cl)cc1)c1cccc(NC(=O)c2cccnc2)c1 was read as VACV mCherry inh -7.3%, CHX counter 37.7*, Lassa entry inh 23.0%, Vaccinia Venus -8.8%, Shiga toxin inh 44.9* and MARV entry inh -9.4%.
COC(=O)c1ccc(N2C(=O)C[C@H](N3CCN(C(=O)c4ccco4)CC3)C2=O)cc1 was read as MARV entry inh 21.5%.
`O=C(NC(=S)NCc1ccccc1)c1ccc2c(c1)OCO2` gave VACV mCherry inh -13.7%, CHX counter 18.7*, Lassa entry inh 3.4%, Vaccinia Venus -4.9%, Shiga toxin inh -51.5 and MARV entry inh -1.0%.
CNC(=O)c1nnsc1S(=O)c1ccc(Cl)cc1 (stereo not given) was read as VACV mCherry inh -28.2%, CHX counter 55.3*, Lassa entry inh inconclusive, Vaccinia Venus -21.0%, Shiga toxin inh 98.2* and MARV entry inh inconclusive.
`COc1ccc(NC(=O)c2cccc(NS(=O)(=O)c3ccccc3)c2)cc1` gave CHX counter -1.1.
Screening CN(C)CCN(C(=O)c1ccc2c(c1)CCCC2)c1nc2c(F)cccc2s1 returned VACV mCherry inh inactive, CHX counter 56.3*, Lassa entry inh -6.5%, Vaccinia Venus -2.9%, Shiga toxin inh 62.0 and MARV entry inh -6.7%.
COc1cccc(COC(=O)c2ccc(-c3nnn(Cc4ccccc4)n3)cc2)c1 was read as VACV mCherry inh -7.0%, Lassa entry inh -9.6%[46.1 µM], Vaccinia Venus -7.4% and MARV entry inh 12.7%[46.1 µM].
For COc1ccc(/C=N/OCC(=O)Nc2nc3ccccc3s2)cc1OC the results were VACV mCherry inh -20.0%, CHX counter 20.1*, Lassa entry inh -0.3%, Vaccinia Venus -6.0%, Shiga toxin inh 13.2 and MARV entry inh 14.8%.
O=C(Nc1nc2ccccc2s1)Nc1ccc([N+](=O)[O-])cc1Cl was read as CHX counter -1.8 and Shiga toxin inh -3.4.
Cc1cccc(N2CCN(C(=O)NC3CCCCC3)CC2)c1C was read as CHX counter 11.2 and Shiga toxin inh 14.7.
`COC(=O)c1ccc(Nc2cc(C)nc3ccc(C)cc23)cc1` gave VACV mCherry inh -13.9%, CHX counter -4.8, Lassa entry inh inconclusive, Vaccinia Venus inconclusive, Shiga toxin inh -22.3 and MARV entry inh 12.6µM*.
Screening CC(=O)Nc1ccc(C)cc1-c1nc2ccccc2n(CC(=O)Nc2cc(Cl)ccc2C)c1=O returned VACV mCherry inh -8.6%, Lassa entry inh -3.4%[46.1 µM], Vaccinia Venus -7.9% and MARV entry inh 22.4%[46.1 µM].
